Compound activity: PubChem BioAssay, National Center for Advancing Translational Sciences (NCATS)
GLP1R cytotox = cytotoxic in the GLP-1 receptor inverse agonist counter-screen; Potency, µM (highest dose often 38.3 µM), for the others: at the top dose activity change, negative = inhibition, usual class: inhibitors; AID 624418; HEK293 cAMP-luciferase reporter cells, luminescence, 24 h; 0.13% of 410,000 active;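 further: loss of luciferase light is scored as toxicity; on the % scale 0 is the no-effect control and ±100 the full control effect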
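Compound-treated cells are incubated 24 hr at 37 deg C under 5% CO2 after a 12 hour attachment period, then luciferase detection reagent is added and luminescence is measured following 12 min at room temperature; lowered signal indicates toxicity.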
VP16 counter = counter-screen for ROR gamma inhibitors: Gal4-VP16 reporter; Drosophila S2 Gal4-VP16 UAS-luciferase, luminescence, 20 h; Potency, µM (titrated, usually from 53.6 µM), without a hit: at the highest dose activity, negative = inhibition, usual class: inhibitors; 3.5% of 310,000 active; AID 2546;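 further: Gal4-VP16 expression switched on by copper sulfate through the metallothionein promoter; on the % scale 0 is the no-effect control and ±100 the full control effect; nearly all actives have a fitted effect of over 50% in size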
GLP1R ag = agonists of human GLP-1 receptor; HEK293 GLP-1R CRE-luciferase, luminescence, 4-6 h; cells express a hypersensitive GLP-1R form; Potency, µM (series often up to 45.6 µM), without a hit: top-dose activation, usual class: activators; P43220; 0.007% of 380,000 active; further: % of control where 0% means no effect
Target sequence (P43220 whole entry, looked up): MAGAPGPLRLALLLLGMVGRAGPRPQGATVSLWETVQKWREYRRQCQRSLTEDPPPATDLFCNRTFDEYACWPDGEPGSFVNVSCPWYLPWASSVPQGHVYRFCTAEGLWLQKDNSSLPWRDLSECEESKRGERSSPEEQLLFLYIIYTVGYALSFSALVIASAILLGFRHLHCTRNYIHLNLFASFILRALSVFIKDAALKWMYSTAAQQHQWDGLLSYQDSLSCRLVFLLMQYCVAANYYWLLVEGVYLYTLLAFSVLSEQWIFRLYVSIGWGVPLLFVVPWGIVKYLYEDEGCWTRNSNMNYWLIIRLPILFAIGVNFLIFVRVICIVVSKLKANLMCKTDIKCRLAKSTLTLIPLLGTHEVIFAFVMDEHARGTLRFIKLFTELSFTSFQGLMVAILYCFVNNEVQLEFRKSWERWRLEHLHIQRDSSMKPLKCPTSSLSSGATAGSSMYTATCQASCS
RORgamma inh = inhibitors of mouse ROR gamma transcriptional activity; P51450; Drosophila S2 Gal4-RORgamma UAS-luciferase reporter, 20 h; Potency, µM (highest dose often 53.6 µM), for inactives: top-dose activity change, negative = inhibition, usual class: inhibitors; 5.4% of 310,000 active; AID 2551; further: on the % scale 0 is the no-effect control and ±100 the full control effect; nearly all actives have a fitted effect of over 60% in size
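Compounds are pin-transferred onto Drosophila Schneider cells expressing a copper-inducible Gal4–ROR gamma transactivation domain fusion. After 1 hr, copper sulfate is added to 700 uM final; luciferase is read 20 hr later.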
GLP-1R inv ag = GLP-1 receptor (human) inverse agonism; 1.6% of 410,000 active; P43220; Potency, µM (series often up to 38.3 µM), without a hit: at the highest dose activity change, negative = inhibition, most hits filed as inhibitors; HEK293 GLP-1R CRE-luciferase, luminescence, 24 h; GLP-1R form is constitutively active; further: on the % scale 0 is the no-effect control and ±100 the full control effect; nearly all actives have a fitted effect of over 55% in size
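Inverse agonism was detected as reduced cAMP-driven luciferase luminescence after 24 h compound treatment. The cells were HEK293 clones expressing constitutively active human GLP-1R with the reporter. Reporter-only and GPR119 cell lines served as counterscreen controls.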
An asterisk follows results filed as active; ? = inconclusive; . = not tested or not shown; [ ] = dose if it differs, or a comment. A selection: hits, their analogues and other compounds. The true share with any hit is near 5.9%. The call rests on the fitted dose curve; in most records, active means well fitted curve in the direction sought with a large enough effect; inconclusive means small, poorly fitted or top-dose-only effect, or another doubt; inactive means no such curve, though single readings can be large; an effect the other way counts as inactive or inconclusive. Potency means the concentration at half of the fitted maximal effect.

SMILES | GLP1R cytotox | VP16 counter | GLP1R ag | RORgamma inh | GLP-1R inv ag
COc1cc(-c2ccno2)ccc1S(=O)(=O)N1CCN(c2cccc(Cl)c2)CC1 | -7% | . | . | . | 3%
CCOC(=O)c1c(C)n(C)c2ccc(O)c(CN3CCN(C)CC3)c12 | -19% | 3% | 2% | -18% | -7%
S=c1[nH]nc(COc2ccc(Cl)cc2)n1-c1ccccc1 | -9% | 3.2µM* | 5% | 4µM* | -2%
COc1ccc(-c2nc3cncnc3n(-c3ccccc3)c2=O)cc1 | . | -8% | . | 10% | .
Cc1cc(C)c2cc(CN(CCN(C)C)C(=O)Nc3ccccc3Cl)c(=O)[nH]c2c1 | -6% | -6% | -2% | -2% | 10µM*
O[C@@H]1[C@@H]2c3cc4c(cc3CN3CCC(=C[C@@H]1O)[C@H]23)OCO4 | . | 2.5µM* | . | ? | .
CCNCc1cc(OCC)c(OCC(=O)NCCc2ccccc2)cc1Cl | -36% | -7% | 1% | 14% | ?
O=C(Oc1cccc2cccnc12)c1ccc2c(c1)OCCO2 | -5% | 2µM* | 11% | 1.6µM* | 4µM*
COc1ccc(C(=O)NC2=NCCS2)cc1 | 2% | -2% | 8% | -18% | -17%
CC1CN(C(=S)NC(=O)c2ccc([N+](=O)[O-])cc2)CC(C)O1 (stereo not drawn) | -28% | 1.3µM* | -12% | 0.45µM* | 0%
O=C(O)c1cccc(N2C(=O)CSC2c2ccccc2)c1 (stereo not drawn) | 5% | -4% | -1% | -5% | -8%
CCn1cc2nc(SCc3cc(C)ccc3C)n(CCc3ccccc3)c(=O)c2n1 | -6% | . | . | . | ?
Cc1nc(NC(=O)/C=C/c2ccccc2)sc1C(=O)Nc1ccc(Cl)cc1 | ? | ? | -11% | -38% | -42%
CCOC(=O)N1CCN(C(=O)c2ccc(Cn3c(=S)[nH]c4ccc(Br)cc4c3=O)cc2)CC1 | -1% | 14µM* | 5% | ? | 8%
CC(CNC(=O)Cn1c(-c2cccs2)cc2ccccc21)c1ccccc1 (stereo not drawn) | 12% | . | . | . | ?
O=C(CCl)N(c1ccccc1)c1ccccc1 | ? | ? | 1% | 14µM* | ?
Cc1c(C(=O)N(Cc2nccn2C)C(C)C)oc2c(F)cccc12 | -5% | -8% | 5% | -32% | -26%
CC(C)N(C(=O)CSc1nc2ccccc2n1-c1ccccc1)C(C)C | -6% | ? | -1% | 11µM* | -29%
Cc1ccc(Cn2c(C)c(CNCC(C)c3ccccc3)c(C(=O)O)c2C)cc1 (stereo not drawn) | -1% | . | . | . | -5%
N#Cc1cnc(Nc2nc3ccccc3o2)nc1-c1ccccc1 | -22% | 5µM* | 1% | 2.5µM* | ?
O=C(Cc1ccccc1)N/N=C/c1cc(Br)cc(Cl)c1O | ? | 1.3µM* | 5% | 0.56µM* | ?
COc1cc2nc(Nc3ccc(C)c(Cl)c3)nc(N)c2cc1OC | ? | ? | 0% | -76% | 3.2µM*
Cc1occc1C(=O)N/N=C/c1ccc2c(c1)OCO2 | -1% | ? | -3% | 7.9µM* | ?
CCCOc1ccc(-c2nnc(-c3ccco3)o2)cc1 | 7% | ? | -16% | 4.5µM* | ?
Cn1c(=O)c(CCc2ccccc2)nc2cnc(Oc3ccccc3)nc21 | . | -2% | . | 27% | .
Fc1ccc(NC(=S)N2CCCC2)cc1 | 11% | . | -1% | . | 7%
Cc1nn(Cc2ccc(Cl)cc2Cl)c(C)c1NC(=O)c1ccc(COc2cc(Cl)ccc2Cl)o1 | -12% | -1% | 2% | 44% | ?
CS(=O)(=O)c1ncc(N(Cc2ccccc2)Cc2ccco2)c(C(=O)Nc2cccc(C(F)(F)F)c2)n1 | -12% | . | . | . | ?
C=CCn1c(CC(C)(C)C)nc2ccccc21 | -2% | -6% | 12% | 11µM* | ?
CC(C)(C)C1CCc2c(sc(NC(=O)Cn3nnc(-c4ccccc4Cl)n3)c2C#N)C1 (stereo not drawn) | 9% | . | . | . | -10%
